For 31 molecules, growth results are on record in PubChem BioAssay (NCI).

About 83,000 compounds went through this panel and 20% of them were active in at least one assay; those are over-represented in the sample as a whole.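 Method: cells in 96-well plates; compound added at one concentration; 48 h incubation; percent growth measured; values under 10 scored active.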 A number with no mark means an inactive call. Calls of active or inactive are those of the source.

Experiment in all cases: NCI-60 one-dose screen, 48 h (100 = growth as untreated, 0 = no growth, -100 = all killed)
What all share (details): 10 µM

Experiment [1] deals with NCI-H23 lung.
The subject of experiment [2] is NCI-H226 lung.
The subject of experiment [3] is HOP-62 NSCLC.
The subject of experiment [4] is NCI-H460 lung.
The subject of experiment [5] is HOP-92 NSCLC.
Experiment [6] deals with NCI-H522 lung.
Experiment [7] deals with A549/ATCC NSCLC.
For experiment [8], the system named is COLO 205 colon.
For experiment [9], the system named is 786-0 renal.

In the case of `Cc1ccc(C(SCC(N)C(=O)O)(c2ccc(C)cc2)c2ccc(C)cc2)cc1` (stereo unspecified), the growth was 18.3% in [1]; 64.1% in experiment [2]; -48.3% (active) in experiment [3]; 3.09% (active) in experiment [4]; -15.3% (active) in experiment [5]; -66.2% (active) in experiment [6]. Also, the growth in experiment [7] was 14.6%; in [8] it was 0.644% (active).

In the case of `CC(=O)N[C@H](C(=O)N[C@@H](CCCNC(=N)N)C(=O)N[C@@H](CCCCN)C(=O)N[C@@H](CCCNC(=N)N)C(=O)N[C@]1(C)CCCCCC/C=C\CCC[C@@](C)(C(=O)N[C@@H](CCCNC(=N)N)C(=O)N[C@@H](CCC(=O)O)C(=O)N[C@@H](CC(C)C)C(=O)N[C@H](C(=O)N[C@@H](CCC(=O)O)C(N)=O)C(C)C)NC(=O)[C@H](CCC(N)=O)NC(=O)[C@H](CC(C)C)NC(=O)[C@H](CC(C)C)NC(=O)[C@H](CCCNC(=N)N)NC(=O)[C@H](CCCNC(=N)N)NC(=O)[C@H](CC(C)C)NC1=O)C(C)C`, the growth was 1.83% (active) in experiment [1]; 9.55% (active) in experiment [2]; -31.5% (active) in experiment [3]; -9.29% (active) in experiment [4]; -63.6% (active) in experiment [5]; 28.7% in [6]. Moreover, the growth was -51.4% (active) in experiment [9] and -29.5% (active) in experiment [8].

In the case of `COc1ccc(-c2onc(N)c2-c2cc(OC)c3c(c2)OCO3)cc1`, the growth in experiment [1] is 44%; in experiment [2], 77%; in [3] it was 29.4%; in experiment [4] it was 14.9%; in experiment [5], 63.9%; in experiment [6] it was 9.81% (active). The growth is 47.2% in experiment [9] and 12.4% in experiment [8].

As for `COc1cc(N)c2ncccc2c1SC`, the growth in experiment [1] is 93.6%; in [2] it was 106%; in [3], 107%; in experiment [4], 105%; in experiment [5], 94.6%; in [7], 99.5%. Moreover, the growth in experiment [9] is 116%; in experiment [8] it was 100%.

Regarding `C[C@@H](C[C@H](CCO)c1ccccc1)c1ccc2ccccc2c1`, the growth is -65.1% (active) in experiment [1]; -65.7% (active) in experiment [2]; -55% (active) in [3]; -48.5% (active) in experiment [4]; -95.6% (active) in experiment [5]; -53.9% (active) in experiment [6]. In addition, the results for the growth in [9] and in experiment [8] were -90.6% (active) and -86.9% (active), respectively.

In the case of `CN(C)CCCOc1cccc(NC2=C(Cl)C(=O)C(Nc3cccc(OCCCN(C)C)c3)=C(Cl)C2=O)c1`, the growth was -67.1% (active) in [1]; -70% (active) in experiment [2]; -85.1% (active) in experiment [3]; 38.3% in [4]; -74.3% (active) in experiment [5]; -79.5% (active) in experiment [6]. Besides, the growth in experiment [9] was -94.2% (active).

Turning to `COc1ccc(C(=O)COc2cccc(/C=C3\Cc4ccccc4C3=O)c2)cc1`, the growth in experiment [1] is 74.5%; in [2], 73.4%; in experiment [3] it was 93.2%; in experiment [4], 111%; in experiment [5], 48.7%; in experiment [6], 56.6%. Moreover, the growth is 82.2% in [9] and 124% in experiment [8].

For the molecule `CCOC(=O)c1cc(C(=O)c2cc(OC)c(OC)c(OC)c2)n2ncc3ccccc3c12`, the growth is 82.5% in experiment [1]; 95.1% in experiment [2]; 89.5% in [3]; 51.3% in [4]; 81.6% in [5]; 39.6% in experiment [6]. The growth was 94.5% in experiment [9] and 60.4% in [8].

In the case of `Cc1cc(SCc2ccccc2)nc(N)n1`, the growth in experiment [1] was 97.3%; in [2], 115%; in experiment [3], 105%; in experiment [4] it was 111%; in experiment [5] it was 85.2%; in [7], 105%. In addition, the results for the growth in experiment [9] and in experiment [8] were 79.1% and 127%, respectively.

As for `O=C(O)c1ccc(-n2cc(CNc3ccc(Oc4ccccc4)cc3)c(-c3ccccc3)n2)cc1`, the growth in [1] was 81.1%; in [2], 99.3%; in experiment [3], 122%; in experiment [4], 90.2%; in experiment [5], 89%; in [6], 84.4%. In addition, the figures for the growth in experiment [9] and in experiment [8] were 90.6% and 101%, respectively.

For the molecule `NC(=O)c1cccc(-n2ccc3cc(NC(=O)Nc4ccc(Cl)c(C(F)(F)F)c4)ccc32)n1`, the growth was 82.2% in experiment [1]; 66.2% in experiment [2]; 86.5% in experiment [3]; 68% in experiment [4]; 97.6% in experiment [5]; 64.7% in [6]. For the same molecule, the growth in experiment [9] was 49.1%; in experiment [8], 85.6%.

For the molecule `CC(C)(C)OC(=O)CN1CCc2c(sc3ncnc(N/N=C/c4ccccc4Br)c23)C1`, the growth is 80.2% in [1]; 83.4% in experiment [2]; 89% in experiment [3]; 70.9% in experiment [4]; 73.7% in [5]; 53.4% in experiment [6]. Further, the growth in experiment [9] was 77%; in [8] it was 62.1%.

In the case of `CC1CCCC(C(=O)O)C1C(=O)O` (stereo unspecified), the growth in experiment [1] is 98.1%; in experiment [2], 96.7%; in experiment [3] it was 87.7%; in experiment [4], 104%; in experiment [5], 86.1%; in experiment [6] it was 80.8%. In addition, the results for the growth in experiment [9] and in [8] were 94% and 102%, respectively.

In the case of `CN(C)CCCOc1ccc(NC2=C(Cl)C(=O)C(Nc3ccc(OCCCN(C)C)cc3)=C(Cl)C2=O)cc1`, the growth in experiment [1] was -72% (active); in experiment [2], -84.1% (active); in experiment [3], -98.2% (active); in experiment [4] it was -65.7% (active); in experiment [5], -74.9% (active); in experiment [6], -75.2% (active). Besides, the growth in experiment [9] is -50% (active); in [8], -74.3% (active).

On to `Cc1cc(CSc2ccccc2C(=O)N2CC=C(c3ccccc3)CC2)on1`, for which the growth is 89.4% in experiment [1]; 88.4% in experiment [2]; 92.2% in experiment [3]; 100% in experiment [4]; 93.4% in experiment [5]; 75.3% in experiment [6]. For the same molecule, the growth in [9] was 94.5%.

With `NNC(=O)Oc1c(Cl)cc(Cl)cc1[N+](=O)[O-]`, the growth in [1] is 97.8%; in experiment [2], 106%; in experiment [3] it was 94.6%; in experiment [4], 110%; in experiment [5] it was 115%; in experiment [6], 96.9%. In addition, the growth in experiment [9] is 105%; in experiment [8], 110%.

As to `Cc1ccc(NCCN(C)CC(C)O)c2c(=O)c3ccc(Cl)cc3sc12` (stereo unspecified), the growth is 65.7% in experiment [1]; 85.3% in experiment [2]; 87.1% in [3]; 0.284% (active) in [4]; 34.3% in experiment [5]; 57.4% in experiment [6]. Moreover, the growth in experiment [9] is 47.3%; in experiment [8], -78% (active).

Regarding `O=[N+]([O-])c1cccc(/C=N/NC(=S)NC23CC4CC(CC(C4)C2)C3)c1`, the growth was 86.6% in experiment [1]; 48.4% in experiment [2]; 24.3% in experiment [3]; 56.4% in experiment [4]; 64% in experiment [5]; 88.8% in experiment [6]. For the same molecule, the growth in experiment [9] was 79.8%; in experiment [8], 102%.

Regarding `Cc1cc(Cl)ccc1Nc1nc(C(F)(F)F)ccc1C(=O)N/N=C/c1cccc(O)c1`, the growth in experiment [1] was 43.8%; in [2] it was 38.8%; in [3] it was 44.2%; in [4], 30.9%; in [5], 48.1%; in [6], 40.2%. Besides, the growth in experiment [9] is -30.6% (active).

Turning to `CSc1nc(S(C)(=O)=O)nc2[nH]c(=O)[nH]c12`, the growth in [1] is 98.8%; in experiment [2] it was 101%; in experiment [3] it was 98.2%; in experiment [4], 116%; in experiment [5] it was 97.5%; in [7], 106%. Further, the growth in experiment [9] is 107%.

In the case of `CC(C)(C)OC(=O)N1CCc2c(sc3ncnc(N/N=C/c4ccc(Br)cc4)c23)C1`, the growth in experiment [1] is 71.8%; in [2], 79%; in experiment [3], 69%; in experiment [4], 39.6%; in [5] it was 94.4%; in [6], 35.6%. For the same molecule, the growth in experiment [9] is 76.5%; in [8], 41%.

Take `CCN(CC)CCOc1cccc2c1C(=O)c1cccc(OCCN(CC)CC)c1C2=O`: the growth in experiment [1] is 42.2%; in [2], 36.6%; in [3] it was 37%; in [4] it was 13.9%; in [5] it was 36.5%; in [6], 42.8%. The growth was 38.6% in experiment [9] and 6.57% (active) in experiment [8].

In the case of `O=C1/C(=C/c2ccc3c(c2)OCO3)SC(=S)N1C1c2ccccc2Oc2ccccc21`, the growth in [1] is 89.8%; in experiment [2], 97.9%; in experiment [3] it was 98.3%; in experiment [4] it was 107%; in experiment [5] it was 90.7%; in experiment [6], 95.8%. Also, the growth was 97.6% in experiment [9] and 99.7% in experiment [8].

Take `COc1nc2c(c(=O)n1C)CN(c1ccccc1)C(=O)C(C)N2` (stereo unspecified): the growth is 95.7% in [1]; 95.6% in [2]; 88.1% in experiment [3]; 104% in [4]; 84.6% in experiment [6]; 99.2% in experiment [7]. Moreover, the results for the growth in experiment [9] and in experiment [8] were 97.5% and 115%, respectively.

With `COc1ccc(C2CC(c3cc(OC)c(OC)c(OC)c3)=NN2)cc1` (stereo unspecified), the growth in experiment [1] was 86.6%; in experiment [2], 93.2%; in [3], 98.1%; in experiment [4], 51.5%; in experiment [6], 53.3%; in [7], 51.7%. Also, the growth in experiment [9] is 92.1%; in experiment [8] it was 55.1%.

On to `COc1ccc2c(c1)C(=O)/C(=C/c1ncc([N+](=O)[O-])n1C)O2`, for which the growth in experiment [1] was -5.43% (active); in experiment [2], -24.6% (active); in experiment [3], -27% (active); in [4], -42.6% (active); in experiment [6], -51.5% (active); in [9] it was -26.3% (active). The growth in [8] was -47.5% (active).

Take `CS(=O)(=O)c1nccc(-c2c(-c3cccc(OCCc4ccccc4)c3)nc3sccn23)n1`: the growth was 95.6% in [1]; 81.4% in experiment [2]; 93% in experiment [3]; 106% in [4]; 90.5% in [6]; 101% in [7]. In addition, the growth in experiment [9] is 108%; in experiment [8] it was 103%.

As to `Cn1cnc([N+](=O)[O-])c1/C=C1\Oc2ccc(Br)cc2C1=O`, the growth in experiment [1] was 93%; in experiment [2] it was 101%; in experiment [3], 100%; in experiment [4] it was 97.3%; in experiment [6], 52.7%; in [7], 104%. For the same molecule, the growth in [9] is 91.4%; in experiment [8], 98%.

In the case of `Nc1ncc(-c2cnn(C3CCNCC3)c2)cc1-c1nc2ccccc2o1`, the growth is 20.2% in experiment [1]; 15.8% in [2]; 24.3% in experiment [3]; -0.928% (active) in experiment [4]; 19.7% in [6]; 7.74% (active) in [7]. Besides, the results for the growth in experiment [9] and in [8] were 19.5% and -73.7% (active), respectively.

As for `COc1cccc2ccc(CC(O)(c3ccccc3)c3ccccc3)nc12`, the growth in experiment [1] is 89.6%; in experiment [2] it was 71.2%; in experiment [3], 86.8%; in experiment [4], 90.8%; in [6], 93.5%; in experiment [7], 95.5%. Besides, the values for the growth in experiment [9] and in experiment [8] were 96.7% and 95.4%, respectively.

Turning to `O=C(CSc1nnc(-c2cccnc2SCc2ccccc2)o1)Nc1nc(Cl)cc(Cl)n1`, the growth was 102% in experiment [1]; 83.7% in [2]; 90.6% in [3]; 105% in experiment [4]; 83.1% in [6]; 104% in [7].
